About 83,000 compounds went through this panel and 20% of them were active in at least one assay; those are over-represented in the sample as a whole.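 A percent growth of 40 corresponds to 60% growth inhibition; 0 means no net growth; -100 means all cells died. Active threshold: below 10.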 A number with no mark means an inactive call. Active and inactive are the calls of the source.
tested on: M14 melanoma; assay: NCI-60 one-dose screen, 48 h (100 = growth as untreated, 0 = no growth, -100 = all killed); details: 10 µM

Compound	growth
COc1cc(-c2nnc(-c3c(-c4ccc(F)cc4)nc4ccccn34)o2)cc(OC)c1OC	104%
COc1ccc2c(c1)/C(=C\c1c[nH]c3ccc(OC)cc13)C(=O)N2	29.8%
NC(=O)CC1(c2ccccc2)CCCCC1	96%
COc1ccc(-c2nc3sccn3c2-c2nc3c([nH]2)C(=O)c2ccccc2C3=O)cc1	130%
Fc1ccc(-c2nnc(-c3c(-c4ccc(F)cc4)nc4ccccn34)o2)cc1	116%
CCN1CCCC1CNC(=O)c1ncc(-c2ccc(C(F)(F)F)cc2)c(NC2CCCCCC2)n1 (stereo not given)	26.1%
Cc1ccc(Nc2cc(C)nc(NCCCNc3ccnc4cc(Cl)ccc34)n2)cc1	-86% (active)
Cn1c([N+](=O)[O-])cnc1/C=C1\Oc2ccccc2C1=O	-43.3% (active)
CC12O[C@H](C[C@@H](OC(=O)c3ccccc3)[C@H]1O)n1c3ccccc3c3c4c(c5c6ccccc6n2c5c31)C(=O)NC4=O	44.4%
COc1ccc(-c2nc3ncccn3c2-c2nnc(-c3ccc(F)cc3)o2)cc1	110%
Nc1ccc2c(c1)C1(CCC2)NC(=O)NC1=O (stereo not given)	100%
COc1cc(OC)cc(-c2cncn2-c2ccc(-c3nc4cc(OC)cc(OC)c4s3)cc2)c1	38.8%
Clc1ccc2c(NCCCNc3nccc(Nc4ccc(Br)cc4)n3)ccnc2c1	-83.6% (active)
O=C(Nc1cccc(Br)c1)c1cc(=O)[nH]c2ccccc12	104%
COc1cc(Nc2ccnc(NCCCNc3ccnc4cc(Cl)ccc34)n2)cc(OC)c1	-85.6% (active)

From PubChem BioAssay (NCI)
